Test results published in PubChem BioAssay (NCATS).
Where “and” joins values, the source holds several entries; their conditions need not be identical. Equal values may be shown once. Records with an inconclusive call do not appear. Entries that show only a call come without a potency. Calls of active or inactive are those of the source. Unless noted, the call rests on the fitted dose curve; in most records, active means well fitted curve in the direction sought with a large enough effect; inconclusive means small, poorly fitted or top-dose-only effect, or another doubt; inactive means no such curve, though single readings can be large; an effect the other way counts as inactive or inconclusive.

Legend:
[1] = P-glycoprotein substrates identified in KB-8-5-11 adenocarcinoma cell line, qHTS therapeutic library screen (AID 1346987); further: nearly all actives have a fitted effect of over 65% in size; further: potency means the concentration at half of the fitted maximal effect
In short: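 Compounds are pinned in dose-response onto KB-8-5-11 cells (500 cells/well, colchicine-free medium) and left 72 h at 37 degree C. CellTiter-Glo luminescence then yields AC50 values.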

[2] = Natriuretic polypeptide receptor (hNpr1) antagonism - Pilot counterscreen GloSensor control cell line (AID 1347045; calls by dose curve)
In short: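 Control counterscreen: luciferase cGMP-biosensor HEK293 cells (no Npr1) received compound for 30 min at room temperature after GloSensor substrate loading. Luminescence was measured before and 20 min after soluble guanylyl cyclase activation by 50 uM nitroprusside.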

[3] = P-glycoprotein substrates identified in KB-3-1 adenocarcinoma cell line, qHTS therapeutic library screen (AID 1346986); settings: KB-3-1 parental cells viability, CellTiter-Glo, 72 h; at 44.5 µM (top of the series); further: nearly all actives have a fitted effect of over 60% in size
In short: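 In 1536-well format, 500 cells/well received pinned compound titrations and were incubated 72 h, 5% CO2. Viability was read by CellTiter-Glo; cytotoxic if AC50 < 10 uM and efficacy >50%.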

[4] = Identifying Small Molecule Inhibitors of Pancreatic Cancer Stem Cells (A2780, Spheroid) (AID 1259357); settings: Potency: A2780 spheroid viability; further: potency means the concentration at half of the fitted maximal effect;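 further: spheroids pre-formed over 14 days in stem cell medium on hydrogel; compound exposure lasted 48 h before the ATP luminescence read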
In short: (§1)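 Luminescent ATP readout (CellTiter-Glo) quantifies surviving cells after a 48 h drug incubation. Normalization uses DMSO wells as no inhibition and media-only wells as full inhibition; bortezomib served as positive control.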

[5] = Identifying Small Molecule Inhibitors of Pancreatic Cancer Stem Cells (SN12C, Adherent) (AID 1259358);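 further: cell survival measured after 48 h of compound exposure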; further: potency means the concentration at half of the fitted maximal effect
In short: (§2)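 Spheroids grown 14 days in stem cell media on hydrogel-coated nonadherent plates; 2D lines seeded directly. Compounds added after 4 h attachment, 48 h at 37C, 5% CO2; CellTiter-Glo luminescence normalized to DMSO (no inhibition) and no-cell wells (full inhibition).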

[6] = Identifying Small Molecule Inhibitors of Pancreatic Cancer Stem Cells (SN12C, Spheroid) (AID 1259360); settings: Potency: SN12C spheroid viability; further: potency means the concentration at half of the fitted maximal effect
In short: as §1

[7] = Identifying Small Molecule Inhibitors of Pancreatic Cancer Stem Cells (A278, Adherent) (AID 1259361);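 further: viability read after 48 h compound exposure; nearly all actives have a fitted effect of over 35% in size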
In short: as §2

With O=C(O)C1CCCN(CCC=C(c2ccccc2)c2ccccc2)C1 (stereo not drawn) the Potency [1] was “inactive” and the Potency [2] was “inactive”.
With O=C(NCC1CN(c2ccc(N3CCOCC3=O)cc2)C(=O)O1)c1ccc(Cl)s1 (stereo not drawn) the Potency [1] was “inactive”.
With O=C(O)CSCC(=O)NC1CCSC1=O (stereo not drawn) the outcome [3] was “inactive” and the Potency [1] was “inactive”.
With CC1(C)[C@H](C(=O)O)N2C(=O)C[C@H]2S1(=O)=O the Potency [1] was “inactive”.
In the case of CC1=C(C(=O)O)N2C(=O)[C@@H](NC(=O)C(N)c3ccccc3)[C@H]2SC1 (stereo partly drawn), the outcome [3] is reported as “inactive”, the Potency [1] is reported as “inactive” and the Potency [2] is reported as “inactive”.
In the case of CNC(=O)c1cc(Oc2ccc(NC(=O)Nc3ccc(Cl)c(C(F)(F)F)c3)cc2)ccn1, the Potency [4] is reported as 20.9 µM (active), the Potency [5] is reported as 20.9 µM (active) and the Potency [6] is reported as 18.7 µM (active). The IC50 (viability decrease) [7] was 18.7 µM (active) and the Potency [1] was 11.8 µM (active) and 8.2 µM (active) and 6.51 µM (active).
In the case of NC(=O)c1cccc(N)c1, the outcome [3] is reported as “inactive”, the Potency [1] is reported as “inactive” and the Potency [2] is reported as “inactive”.
For COC(=O)Nc1nc2ccc(S(=O)c3ccccc3)cc2[nH]1 (stereo not drawn), the Potency [1] was 10.5 µM (active).
In the case of CC(C(=O)O)c1ccc2c(c1)CC(=O)c1ccccc1S2 (stereo not drawn), the outcome [3] is reported as “inactive” and the Potency [1] is reported as “inactive”.
For Cc1c(-c2ccc(O)cc2)n(Cc2ccc(OCCN3CCCCCC3)cc2)c2ccc(O)cc12, the Potency [5] was “inactive” and the Potency [6] was “inactive”.
With COc1cc2c(Nc3ccc(Br)cc3F)ncnc2cc1OCC1CCN(C)CC1 the Potency [4] was “inactive”, the IC50 (viability decrease) [7] was 18.7 µM (active) and the Potency [1] was “inactive”.
In the case of CCCCc1oc2ccc(NS(C)(=O)=O)cc2c1C(=O)c1ccc(OCCCN(CCCC)CCCC)cc1, the Potency [1] is reported as 26.4 µM (active) and 16.4 µM (active).
For CC1CC2C3CCC4=CC(=O)C=C[C@]4(C)[C@@]3(F)[C@@H](O)C[C@]2(C)[C@@]1(O)C(=O)CO (stereo partly drawn), the Potency [1] was “inactive” and the Potency [2] was “inactive”.
